Shown are actives, neighbours in structure and some others; about 3.4% of the full set was active somewhere.
HSP90 refold inh: inhibitors of HSP90 luciferase refolding in rabbit reticulocyte lysate | inhibition, % at 5.6 µM | luciferase refolding luminescence, 3 h | AID 1789 | actives 0.91% (n = 290,000);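 active means inhibition above the screen-wide mean plus 3 SD, computed separately per campaign, cut at about 16% in these data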;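 further: 0% = DMSO wells and 100% = 60 µM geldanamycin wells; inhibitors lower the luminescence because luciferase stays unfolded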
PG9 binder: small molecules binding HIV-1 gp120 antibody PG9; TR-FRET gp120-PG9 antibody binding; inhibition, % at 6.7 µM; actives 0.43% (n = 360,000); in the data active means inhibition above about 8.5%
AI-2 QS modul: modulates the Vibrio harveyi AI-2 quorum sensing system | AID 2094 | Vibrio harveyi JMH597 AI-2 luminescence/OD600 ratio, 9 h; stronger effect = lower value; strain lacks LuxN and CqsS sensors; 0 = neutral-control median | actives 0.4% (n = 300,000) | activity change, % at 7.5 µM; in the data active means activity change below about -75%, passing the limit was not always enough;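 further: luminescence divided by OD600 gain over 9 h not by final OD600 alone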
SMARCA2 act: increases SMARCA2 function in MMTV reporter cells | MG213 cells, MMTV-luciferase reporter, dexamethasone, overnight | activation, % at 9.1 µM | actives 1% (n = 370,000); in the data active means activation above about 7.8%;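 further: 0% = vehicle wells and 100% = reference activator wells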
FXN GAA850 act: increases GAA850 frataxin promoter reporter activity | activation, % at 6 µM | HEK293 lucGAA850 FXN promoter luciferase reporter, 24 h; percent of 10 µM SAHA response | actives 0.56% (n = 360,000);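 active means activation above the average of all compounds screened plus 3 SD, cutoff fixed separately per campaign, cut at about 7.5% in these data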;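 further: 0% = DMSO wells and 100% = 10 µM SAHA wells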
HSF1 inhib: HSF1 inhibition | NIH3T3-HGL HSE-luciferase, MG132-induced, luminescence 8 h; stronger effect = lower value | actives 0.77% (n = 300,000) | AID 2098 | activity change, negative = inhibition, % at 7.5 µM (by protocol);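 active means more than half of replicate wells show activity change below -50%, luminescence cut by over half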;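 further: luciferase reports HSF-1 transcriptional activity via heat shock element; 0% = median of DMSO wells and -100% = zero luminescence signal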
Starred values were filed as active, the others as inactive; ? = inconclusive; . = no result shown.

SMILES	HSP90 refold inh	PG9 binder	AI-2 QS modul	SMARCA2 act	FXN GAA850 act	HSF1 inhib
CCCCC(CC)C(=O)O (stereo unspecified)	.	1.6	.	2.9	-0.3	.
O=C1C(=C(c2ccccc2)N2CCOCC2)Cc2ccccc21	.	1.1	.	-10.7	-1.5	.
CC(C)n1cc(CN2CCC(C(=O)Nc3cccc(-c4cscn4)c3)CC2)cn1	1.5	-0.4	20.0	-3.8	-0.9	-8.3
CCCOc1ccc(NC(=O)C2CC(=O)N/C(=N/N=C(C)/C=C/c3ccc(N(C)C)cc3)S2)cc1 (stereo unspecified)	5.6	-3.1	52.6	9.3*	-0.3	4.9
O=C(Nc1ccc(-c2nc3ccccc3s2)cc1)C1=COCCO1	14.4	0.2	-0.5	2.5	0.5	-56.2*
COc1ccc(/C=C2\CC3(OC(=O)c4ccccc4)CCCN2C3)cc1 (stereo unspecified)	.	.	.	1.4	.	.
CCOC(=O)N1CCC(NC(=O)CSCc2cnn(-c3ccccc3)c2-n2cccc2)CC1	3.7	-0.5	25.3	-3.9	8.3*	13.0
COc1ccc(N2CCN(c3ccc(NC(=O)NN)cc3)CC2)cc1	-1.6	0.3	34.2	-2.0	2.5	-66.9*
Cc1ccc(S(=O)(=O)N2CCCC(C(=O)NCCc3ccc4c(c3)OCO4)C2)cc1 (stereo unspecified)	-4.2	0.2	18.2	-0.5	2.4	-68.5*
COc1ccc(OC)c2c1C(=O)c1ccccc1C2=O	-1.1	-0.7	20.1	-3.2	.	5.0
c1cncc(-c2csc(-c3cccnc3)n2)c1	-0.3	-2.6	12.5	-0.7	0.4	-2.1
CCCC(=O)Nc1ccc(Cl)c(NC(=O)c2cccnc2)c1	2.5	-1.4	21.8	-0.5	-0.7	-86.7*
CCOc1ccc(OCc2ccc(C(=O)NCc3cccnc3)o2)cc1	10.6	0.5	15.5	1.7	-1.8	-8.3
CCCNc1nc(N)nc(-c2cc(Cl)ccc2OC)n1	-0.2	-0.7	11.8	0.4	2.0	-10.1
Clc1cccc(Cl)c1CSc1nnc2ccccn12	3.8	0.3	27.0	-3.3	2.9	18.7
O=C(Nc1nc(-c2ccccn2)cs1)c1ccc(Cl)s1	-4.6	-3.9	-196.5*	-0.9	6.9	228.3
Cc1nc2ccc(S(=O)(=O)NCC(=O)NC(C)c3ccccc3)cc2s1 (stereo unspecified)	5.6	2.5	-96.6*	-2.4	-2.7	-3.1
COc1cccc(/C=C2\CC3(OC(=O)C4CCCC4)CCCN2C3)c1 (stereo unspecified)	.	.	.	-4.2	.	.
COC(=O)CCc1sc(Nc2ccccc2)nc1-c1ccc(OC)cc1	-3.5	-0.1	21.7	9.7*	6.8	12.7
COc1ccc(C(=O)/C=C/Nc2cc(C)on2)c(OC)c1	-3.0	-0.4	15.7	2.7	2.4	-58.2*
CCC(C(=O)Nc1ccccc1N1CCCC1)c1cccc(Cl)c1 (stereo unspecified)	.	.	.	-1.8	.	.
COc1ccc(F)c(CN2CCC(n3nccc3NC(=O)CCCc3ccccc3)CC2)c1	0.1	-2.2	-95.2*	-1.3	0.8	6.5
C[C@@]12C(=O)N(c3cccc(F)c3)C(=O)N1[C@H](c1ccc(F)cc1)[C@@H]1C(=O)N(C3CCCCC3)C(=O)[C@@H]12	-4.1	.	28.4	.	13.8*	-0.3
CCOC(=O)N1N=C(c2ccccc2)CC1(O)C(F)(F)F (stereo unspecified)	-1.2	-1.8	6.0	3.4	-0.6	9.4
CC(C(=O)O/N=C(\N)c1ccccn1)c1ccc([N+](=O)[O-])cc1 (stereo unspecified)	2.6	-2.9	11.9	1.6	-0.4	-12.1
SMILES	HSP90 refold inh	PG9 binder	AI-2 QS modul	SMARCA2 act	FXN GAA850 act	HSF1 inhib
CCCCN(c1ccccc1)c1ncnc(N)c1[N+](=O)[O-]	-0.9	8.5	29.9	-4.5	-8.6	-52.1*
O=C(CSc1nc2ccccc2nc1SCC(=O)N1CCCCC1)N1CCCCC1	1.6	22.3*	17.0	-2.6	1.2	-5.1
COCCNc1oc(/C=C/c2cccc(OC)c2)nc1S(=O)(=O)c1ccccc1	.	-0.3	.	-3.3	1.4	.
COC(=O)[C@]12CCCCC=C1N(Cc1ccc(OC)cc1)C(=O)[C@@H]2CC(=O)N1CCN(C(=O)c2ccco2)CC1	.	.	.	-0.9	.	.
Clc1cccc(Oc2ncc(CN3CCOCC3)s2)c1	-1.4	-0.3	13.4	7.9*	4.2	0.8
O=C(O)c1cccc(NC2=C(Cl)C(=O)c3ccccc3C2=O)c1	-7.1	-5.8	?	6.4	4.2	-88.1*
Cc1ccccc1CS(=O)(=O)Cc1ccc(C(=O)Nc2ccc(F)cc2)o1	.	.	.	-7.4	.	.
CC1(c2nnnn2C2CCCC2)CCC(=O)N1c1ccc2c(c1)OCCO2 (stereo unspecified)	.	-2.4	.	-6.0	.	.
CCOC(=O)CSc1nnc(-c2ccccc2)c(-c2ccccc2)n1	0.6	-0.3	37.8	2.1	2.9	-82.4*
CC1CCN(c2nc3ccc(C(=O)N4CCN(Cc5ccc6c(c5)OCO6)CC4)cc3s2)CC1	57.6*	0.1	6.9	-2.7	0.3	-44.9
CCc1cc(C)cc(OCCNC(=O)c2cncc(Br)c2)c1	2.8	3.1	23.8	0.4	0.3	-61.5*
COC(=O)[C@]12C[C@H](CC(=O)NCC3CCCCC3)C(=O)N(Cc3ccc4c(c3)OCO4)C1=C[C@H](C(C)C)O[C@@H]2C1CC1	.	.	.	-2.2	.	.
Cc1ccccc1N=Cc1ccc[nH]1	.	-2.2	.	4.1	-0.1	.
Cc1ccc2c(c1)c1c(n2CC(O)CN2CCOCC2)CCCC1 (stereo unspecified)	-4.0	.	-4.4	.	.	-69.7*
CC(C)c1ccc(NC(=O)C2(C)Cc3c(-c4ccccc4)ccnc3O2)cc1 (stereo unspecified)	.	2.2	.	-5.0	1.8	.
O=C(CSc1ncnc2c1oc1ccccc12)Nc1cccc(C(F)(F)F)c1	0.9	-9.4	16.0	-0.4	-0.7	-0.7
CCC(C(=O)NC(C)(C)C)N(Cc1ccc(F)cc1)C(=O)c1snc(C(N)=O)c1N (stereo unspecified)	0.5	-4.3	27.5	0.0	1.5	-67.1*
O=C(NCCc1cccs1)c1ccc(Cl)c(Cl)c1	2.1	-0.9	7.2	3.2	4.9	27.2
Nc1ccccc1Sc1nc2ccccc2[nH]1	0.9	-0.7	60.9	9.2*	1.8	2.3
Cc1ccc(C)n1NC(=O)c1ccccc1O	1.3	-0.9	3.3	-2.4	1.4	-84.8*
COc1ccc(-n2nc(C(=O)NCC(=O)NCc3ccccc3OC)c3ccccc3c2=O)c(OC)c1	0.5	3.1	5.4	1.1	0.0	-59.9*

Screening data from PubChem BioAssay.
